Measured values from PubChem BioAssay (NCATS).
Inconclusive results are not listed. Calls of active or inactive are those of the source. Unless noted, calls follow the shape of the dose curve; as a rule, active = well fitted curve in the direction sought with a large enough effect; inconclusive = small, poorly fitted or top-dose-only effect, or another doubt; inactive = no such curve, though single readings can be large; an effect the other way counts as inactive or inconclusive.

Assays:
[1] = AP1 Signaling Pathway (AID 357; active = well fitted curve in either direction with a large enough effect, not every such curve was filed as active;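 also: ME-180 reporter cells stimulated with EGF at its EC50 level; % is scaled to controls: 0 for no effect and ±100 for the full control effect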); settings: ME-180 AP-1-bla reporter, EGF-induced, beta-lactamase ratio, 5 h; at 7.69 µM (top of the series) unless noted
Method in brief: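 Modulation of EGF-driven AP-1 transcription was assessed with a beta-lactamase reporter in ME-180 cells. Compound and EC50 EGF were co-incubated 5 hours at 37 °C before 2.5-hour CCF4 loading at room temperature and dual-emission reading.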

[2] = target: Cytochrome P450 1A2 (Homo sapiens) (UniProt P05177); assay: p450-cyp1a2 (AID 410; calls by dose curve; also: potency is read from the fitted curve at half-maximal effect)
Method in brief: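 20nM CYP1A2, 100uM Luciferin-ME (=Km), 100mM KPO4; cpd 10 min RT; +NADPH regen, 60 min RT; stop/detect 20 min; luminescence. Normalized to furafylline 57 uM = full inhibition.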

[3] = NFAT Signaling Pathway (AID 444; active = well fitted curve in either direction with a large enough effect, not every such curve was filed as active;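 also: carbachol stimulus at about its EC50 of 1 µM final; % is scaled to controls: 0 for no effect and ±100 for the full control effect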); settings: Jurkat NFAT-bla M1, carbachol, beta-lactamase ratio, 5 h; at 7.69 µM (top of the series) unless noted
Method in brief: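 Read-out: CCF4 FRET ratio (460 nm/530 nm) after 1 h RT dye loading, used for %activity and AC50 from titration series. Cells: Jurkat NFAT-β-lactamase/M1 line, treated with compound plus 1 uM carbachol for 5 h, 37 °C.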

[4] = Stat Signaling Pathway (AID 446; active = well fitted curve in either direction with a large enough effect, not every such curve was filed as active;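 also: ME-180 cervical cancer cells given 40 pM IL-6 alongside compound; SIE-controlled beta-lactamase reporter measured as 460/530 nm FRET emission ratio; % is scaled to controls: 0 for no effect and ±100 for the full control effect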); settings: ME-180 (cervical carcinoma) SIE beta-lactamase reporter, IL-6 stimulated, 5 h; at 7.69 µM (top of the series) unless noted
Method in brief: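 Normalization used AC90 stimulation (300 pM IL-6) and AC90 inhibition (125 nM pan-JAK inhibitor at 40 pM IL-6). The underlying signal is SIE-driven beta-lactamase in ME-180 cells after 5 h IL-6 exposure with compound.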

[5] = target: Glucocorticoid receptor (Homo sapiens) (UniProt P04150); assay: GR-GFP Redistribution (AID 450;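 active = compounds whose dose series gives a full or clear partial fitted curve of increased nuclear translocation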; also: potency is read from the fitted curve at half-maximal effect); settings: U2OS GR-GFP nuclear translocation, laser cytometry, 2 h
[6] = target: Glucocorticoid receptor (Homo sapiens) (UniProt P04150); assay: GR-EFC Redistribution (AID 451; calls by dose curve; also: potency is read from the fitted curve at half-maximal effect); settings: CHO-K1 GR-EFC translocation, beta-gal luminescence, 2 h
Method in brief: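 Translocation of GR-ED fusion to nuclear EA restores b-gal, read by luminescence after 1 h room-temperature detection. Engineered CHO-K1 biosensor cells, 1,000/well, exposed 2 h at 37 C to titrations up to 46 uM final.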

[7] = target: Mitogen-activated protein kinase 10 (Mus musculus) (UniProt Q61831); assay: JNK3 AlphaScreen Assay (AID 530; active = well fitted curve in either direction with a large enough effect, not every such curve was filed as active;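 also: kinase came from lysate of stimulated human HepG2 cells; signal reports phosphorylation of biotinylated GST-cJun 1-79 at Ser73 with 10 µM ATP; % is scaled to controls: 0 for no effect and ±100 for the full control effect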)
Method in brief: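 Kinase buffer: 20 mM Tris-HCl pH 7.6, 10 mM MgCl2, 1 mM DTT, 0.1 mM Na3VO4, 0.01% Tween-20; ATP 10 uM. Substrate biotin-GST-cJun(1-79), enzyme from activated HepG2 lysates. Detection by Ser73 phospho-antibody AlphaScreen.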

[8] = target: 3',5'-cyclic-AMP phosphodiesterase 4B (Homo sapiens) (UniProt Q07343); assay: qHTS Assay for Inhibitors of PDE-IV (AID 607; active = well fitted activation curve with a large enough effect in the main read-out, with a control signal flat, not every such curve was filed as active; also: % of control where 0% means no effect)
Method in brief: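 HEK293 ACTOne cells with CNG channel (1000/well), endogenous PDE4; membrane potential dye, compounds up to 22.9 uM final. Fluorescence Ex 535/Em 590; RO 20-1724 (100 uM final) as reference.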

[9] = target: Cytochrome P450 3A4 (Homo sapiens) (UniProt P08684); assay: qHTS Assay for Inhibitors and Substrates of Cytochrome P450 3A4 (AID 884); also: potency is read from the fitted curve at half-maximal effect; nearly all actives have a fitted effect of over 50% in size
Method in brief: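 Luminescent readout of luciferin produced by CYP3A4 (20 nM) dealkylation of Luciferin-PPXE, 25 uM (its KM). NADPH-driven reaction ran 60 min at RT after 10 min compound preincubation; data scaled to 57 uM ketoconazole as 100% inhibition.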

[10] = target: Cytochrome P450 3A4 (Homo sapiens) (UniProt P08684); assay: qHTS Assay for Activators of Cytochrome P450 3A4 (AID 885); also: nearly all actives have a fitted effect of over 65% in size
Method in brief: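 Human CYP3A4 dealkylates Luciferin-PPXE to luciferin, which luciferase detection converts to light. Substrate was at its KM (25uM), buffer 200mM KPO4, reaction 60 min at RT.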

[11] = qHTS Assay for Lipid Storage Modulators (AID 1519; calls by dose curve); settings: Drosophila S3 cells, BODIPY lipid droplet/cell ratio, laser cytometry, cells loaded with oleic acid; for activity change, negative = inhibition: at 57.5 µM (top of the series)
Method in brief: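 Cells seeded at 5,000 per well were treated with compounds over a concentration series and loaded with oleic acid (400 uM, as added). Lipid droplet fluorescence (488 nm excitation, 500-530 nm channel) was read by laser-scanning cytometry and normalized to 20 uM Triacsin C.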

[12] = target: Dual specificity protein kinase CLK4 (Homo sapiens) (UniProt Q9HAZ1); assay: qHTS Assay for Inhibitors of CDC-like Kinase 4 (Kinase-Glo Assay) (AID 1770); also: nearly all actives have a fitted effect of over 65% in size; also: potency is read from the fitted curve at half-maximal effect
Method in brief: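 Recombinant human Clk4 (25 nM) phosphorylated RS repeat peptide (100 uM) with 1 uM ATP in Tris pH 7.5/MgCl2/EGTA/DTT/Triton buffer for 4.5 h at room temperature. Residual ATP was quantified by Kinase-Glo luciferase luminescence.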

[13] = target: Dual specificity protein kinase CLK4 (Homo sapiens) (UniProt Q9HAZ1); assay: qHTS Assay for Inhibitors of CDC-like Kinase 4 (ADP-Glo Assay) (AID 1771); also: nearly all actives have a fitted effect of over 70% in size; also: potency is read from the fitted curve at half-maximal effect
Method in brief: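 25 nM Clk4, 100 uM RS peptide, 1 uM ATP (final); 2 mM MgCl2, 0.5 mM EGTA, 2.5 mM DTT, 0.01% Triton X-100; 1 hr RT. ADP-Glo readout: ATP depletion 45 min, conversion/luciferase 30 min, luminescence.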

[14] = target: Dual specificity protein kinase CLK4 (Homo sapiens) (UniProt Q9HAZ1); assay: qHTS Assay for Inhibitors of CDC-like Kinase 4 (ADP-FP Assay) (AID 1795); also: nearly all actives have a fitted effect of over 60% in size; also: potency is read from the fitted curve at half-maximal effect
Method in brief: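 Recombinant human Clk4 (6.25 nM) phosphorylated RS repeat peptide (100 uM) with 1 uM ATP in Tris pH 7.5/MgCl2/EGTA/DTT/Triton buffer for one hour. ADP was quantified by Transcreener competitive fluorescence polarization against an ADP calibration curve.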

[15] = target: Ubiquitin carboxyl-terminal hydrolase 1 (Homo sapiens) (UniProt O94782); assay: Inhibitors of USP1/UAF1: Pilot qHTS (AID 504865);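 also: rhodamine fluorescence freed from ubiquitin-rhodamine substrate followed over time; top concentration of the series differs between compounds; % is scaled to controls: 0 for no effect and ±100 for the full control effect; nearly all actives have a fitted effect of over 35% in size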
Method in brief: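 USP1/UAF1 complex (1nM) preincubated with compound 15 min at room temperature, then Ub-Rho substrate (150nM final) added. Fluorescence read kinetically at 480/540 nm, 6 reads every 60 seconds. Buffer: 50mM HEPES pH 7.8, 0.5mM EDTA, 0.1 mg/ml BSA, 1mM TCEP, 0.01% Tween-20.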

[16] = Primary qHTS for small molecule stabilizers of the endoplasmic reticulum resident proteome: Secreted ER Calcium Modulated Protein (SERCaMP) assay (AID 1508630); also: % is scaled to controls: 0 for no effect and ±100 for the full control effect
Method in brief: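 The SH-SY5Y reporter protocol was run at 3 concentrations up to 38.3 uM (primary) or 11 concentrations (follow-up): 16 h compound, 100 nM thapsigargin for 4 h, then extracellular luciferase luminescence.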

[17] = target: Cytochrome P450 2C19 (Homo sapiens) (UniProt P33261); assay: qHTS Assay for Inhibitors and Substrates of Cytochrome P450 2C19 (AID 899); also: potency is read from the fitted curve at half-maximal effect; nearly all actives have a fitted effect of over 60% in size
Method in brief: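 5nM enzyme + 10uM Luciferin-H EGE (=KM), 50mM KPO4; cpd pin-transferred, 10 min 37C; NADPH regen, 60 min 37C; stopped w/ luciferin detection reagent, 20 min; luminescence. Normalized to 57uM ketoconazole (AC100).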

[18] = measured here: cell count channel max response
[19] = measured here: lipid channel max response

Glucocorticoid receptor (Homo sapiens), sequence (P04150 whole entry, looked up, the tested form may be a part): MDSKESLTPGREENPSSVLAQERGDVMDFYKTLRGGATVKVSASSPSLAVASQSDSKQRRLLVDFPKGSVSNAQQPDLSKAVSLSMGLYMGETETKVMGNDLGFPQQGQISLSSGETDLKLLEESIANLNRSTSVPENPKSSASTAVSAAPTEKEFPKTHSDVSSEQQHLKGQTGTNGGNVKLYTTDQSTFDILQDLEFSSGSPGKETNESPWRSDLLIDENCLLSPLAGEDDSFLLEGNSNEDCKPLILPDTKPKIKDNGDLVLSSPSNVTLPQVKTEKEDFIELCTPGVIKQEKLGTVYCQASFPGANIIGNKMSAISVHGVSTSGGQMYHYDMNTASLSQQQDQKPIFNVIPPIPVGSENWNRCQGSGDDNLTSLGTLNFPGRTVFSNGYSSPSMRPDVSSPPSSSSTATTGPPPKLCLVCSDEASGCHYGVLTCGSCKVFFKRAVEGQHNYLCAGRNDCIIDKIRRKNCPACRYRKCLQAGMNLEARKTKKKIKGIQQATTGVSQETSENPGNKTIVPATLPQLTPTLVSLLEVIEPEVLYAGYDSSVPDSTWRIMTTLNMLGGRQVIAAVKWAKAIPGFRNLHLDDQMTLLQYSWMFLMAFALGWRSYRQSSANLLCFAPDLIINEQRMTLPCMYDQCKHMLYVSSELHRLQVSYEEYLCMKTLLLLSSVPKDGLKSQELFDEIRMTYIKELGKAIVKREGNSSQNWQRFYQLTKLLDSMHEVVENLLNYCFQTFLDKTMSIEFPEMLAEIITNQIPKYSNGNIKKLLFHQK
Cytochrome P450 1A2 (Homo sapiens), sequence (P05177 whole entry, looked up): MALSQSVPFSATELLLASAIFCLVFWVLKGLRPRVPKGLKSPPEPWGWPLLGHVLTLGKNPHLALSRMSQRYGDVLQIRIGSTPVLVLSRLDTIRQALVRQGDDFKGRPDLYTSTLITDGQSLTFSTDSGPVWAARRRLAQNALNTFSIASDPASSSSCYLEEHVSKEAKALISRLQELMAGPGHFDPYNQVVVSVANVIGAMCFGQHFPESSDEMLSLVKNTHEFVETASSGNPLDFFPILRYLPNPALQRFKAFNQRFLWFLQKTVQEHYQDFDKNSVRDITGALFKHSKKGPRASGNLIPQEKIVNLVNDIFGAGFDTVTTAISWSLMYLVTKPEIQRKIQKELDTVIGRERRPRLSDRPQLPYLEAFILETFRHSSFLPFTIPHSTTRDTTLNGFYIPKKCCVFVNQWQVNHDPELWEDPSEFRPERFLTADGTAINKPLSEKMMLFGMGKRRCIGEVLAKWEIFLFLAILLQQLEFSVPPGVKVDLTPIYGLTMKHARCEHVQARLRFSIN
3',5'-cyclic-AMP phosphodiesterase 4B (Homo sapiens), sequence (Q07343 whole entry, looked up): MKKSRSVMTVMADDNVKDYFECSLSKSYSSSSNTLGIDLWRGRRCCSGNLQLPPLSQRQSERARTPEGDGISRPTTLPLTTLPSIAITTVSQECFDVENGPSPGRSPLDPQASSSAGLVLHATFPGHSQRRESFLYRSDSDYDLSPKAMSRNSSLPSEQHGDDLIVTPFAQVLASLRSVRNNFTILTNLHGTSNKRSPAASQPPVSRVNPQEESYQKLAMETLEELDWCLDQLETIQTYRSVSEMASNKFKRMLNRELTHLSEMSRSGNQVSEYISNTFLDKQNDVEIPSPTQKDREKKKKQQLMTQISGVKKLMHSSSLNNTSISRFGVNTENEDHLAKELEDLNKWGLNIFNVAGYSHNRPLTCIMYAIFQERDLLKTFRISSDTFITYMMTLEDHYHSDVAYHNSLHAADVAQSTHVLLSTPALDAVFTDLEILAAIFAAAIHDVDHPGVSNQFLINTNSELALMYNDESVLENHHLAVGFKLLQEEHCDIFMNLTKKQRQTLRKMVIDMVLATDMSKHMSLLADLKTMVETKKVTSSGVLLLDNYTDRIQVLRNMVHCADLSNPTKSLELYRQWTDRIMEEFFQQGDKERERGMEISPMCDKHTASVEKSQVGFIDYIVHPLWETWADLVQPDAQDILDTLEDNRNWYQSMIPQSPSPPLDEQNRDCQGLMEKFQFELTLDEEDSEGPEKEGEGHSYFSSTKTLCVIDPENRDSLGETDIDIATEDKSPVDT
Dual specificity protein kinase CLK4 (Homo sapiens), sequence (Q9HAZ1 whole entry, looked up): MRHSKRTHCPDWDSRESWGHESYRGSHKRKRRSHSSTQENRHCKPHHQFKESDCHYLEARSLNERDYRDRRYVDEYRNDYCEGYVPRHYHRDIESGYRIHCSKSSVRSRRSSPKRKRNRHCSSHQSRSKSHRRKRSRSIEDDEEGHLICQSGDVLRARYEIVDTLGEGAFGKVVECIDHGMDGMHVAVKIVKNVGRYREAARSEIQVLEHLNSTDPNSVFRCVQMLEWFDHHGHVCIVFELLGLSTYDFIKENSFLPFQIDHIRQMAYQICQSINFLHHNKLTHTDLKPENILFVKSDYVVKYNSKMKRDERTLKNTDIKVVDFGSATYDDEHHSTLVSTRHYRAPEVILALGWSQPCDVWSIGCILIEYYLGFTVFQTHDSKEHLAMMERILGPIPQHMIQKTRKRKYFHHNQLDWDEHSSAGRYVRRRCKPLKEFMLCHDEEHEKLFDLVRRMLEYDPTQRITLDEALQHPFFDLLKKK
Ubiquitin carboxyl-terminal hydrolase 1 (Homo sapiens), sequence (O94782 whole entry, looked up): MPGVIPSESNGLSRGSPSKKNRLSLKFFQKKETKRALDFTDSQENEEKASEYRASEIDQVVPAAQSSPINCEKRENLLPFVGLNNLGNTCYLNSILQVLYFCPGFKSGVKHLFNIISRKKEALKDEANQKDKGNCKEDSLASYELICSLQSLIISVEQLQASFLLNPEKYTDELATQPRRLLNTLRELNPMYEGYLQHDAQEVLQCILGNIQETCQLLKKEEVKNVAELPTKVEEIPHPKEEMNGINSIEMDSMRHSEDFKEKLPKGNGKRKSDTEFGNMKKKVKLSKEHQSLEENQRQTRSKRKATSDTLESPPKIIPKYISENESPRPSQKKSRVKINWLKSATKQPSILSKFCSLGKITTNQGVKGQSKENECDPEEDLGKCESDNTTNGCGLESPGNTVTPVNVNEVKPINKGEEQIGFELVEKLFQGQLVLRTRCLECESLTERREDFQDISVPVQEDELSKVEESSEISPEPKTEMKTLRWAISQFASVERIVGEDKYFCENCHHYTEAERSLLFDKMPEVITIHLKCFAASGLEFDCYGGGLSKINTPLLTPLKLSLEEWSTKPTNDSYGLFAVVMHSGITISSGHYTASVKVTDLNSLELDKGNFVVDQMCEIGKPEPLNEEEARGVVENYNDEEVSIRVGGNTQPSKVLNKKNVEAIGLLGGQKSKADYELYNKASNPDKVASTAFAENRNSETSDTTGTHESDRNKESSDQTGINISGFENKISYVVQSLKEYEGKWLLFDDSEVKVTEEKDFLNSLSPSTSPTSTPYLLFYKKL
Cytochrome P450 3A4 (Homo sapiens), sequence (P08684 whole entry, looked up): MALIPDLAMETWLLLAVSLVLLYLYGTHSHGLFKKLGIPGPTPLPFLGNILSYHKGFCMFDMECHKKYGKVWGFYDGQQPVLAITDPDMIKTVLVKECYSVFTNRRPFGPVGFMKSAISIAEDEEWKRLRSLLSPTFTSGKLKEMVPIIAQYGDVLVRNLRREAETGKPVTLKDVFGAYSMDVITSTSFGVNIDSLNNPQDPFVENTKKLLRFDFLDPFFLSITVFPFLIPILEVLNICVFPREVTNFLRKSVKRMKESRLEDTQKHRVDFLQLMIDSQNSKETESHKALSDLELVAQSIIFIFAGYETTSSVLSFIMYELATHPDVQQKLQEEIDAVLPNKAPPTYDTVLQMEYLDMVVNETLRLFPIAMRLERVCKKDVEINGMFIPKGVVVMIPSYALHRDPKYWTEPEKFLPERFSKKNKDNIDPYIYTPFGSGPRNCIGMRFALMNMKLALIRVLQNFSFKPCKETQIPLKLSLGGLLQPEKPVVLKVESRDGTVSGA
Cytochrome P450 2C19 (Homo sapiens), sequence (P33261 whole entry, looked up): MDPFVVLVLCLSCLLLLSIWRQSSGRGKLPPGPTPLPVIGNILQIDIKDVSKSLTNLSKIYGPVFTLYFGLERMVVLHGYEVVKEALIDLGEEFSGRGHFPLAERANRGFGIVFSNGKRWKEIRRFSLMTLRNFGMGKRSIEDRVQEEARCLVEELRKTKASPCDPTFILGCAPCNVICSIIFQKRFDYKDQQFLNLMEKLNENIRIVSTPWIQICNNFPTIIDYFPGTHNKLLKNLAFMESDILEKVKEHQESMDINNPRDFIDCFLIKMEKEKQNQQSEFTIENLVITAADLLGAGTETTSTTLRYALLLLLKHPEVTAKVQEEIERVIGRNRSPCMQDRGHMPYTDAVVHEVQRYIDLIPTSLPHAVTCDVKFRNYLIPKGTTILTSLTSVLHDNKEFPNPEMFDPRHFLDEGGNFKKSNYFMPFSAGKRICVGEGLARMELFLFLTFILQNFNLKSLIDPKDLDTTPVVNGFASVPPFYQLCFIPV

CC(=O)NCCNc1ncncc1-c1ccc(N(C)C)cc1
inactive: activity change, negative = inhibition [1] -11.6% | activity change, negative = inhibition [3] 9.49% | activity, negative = inhibition [4] 9.91% | Potency [5] > 46 µM | Potency [6] > 46 µM | outcome [7] | Potency [8] | Potency [10] | activity change, negative = inhibition [11] -9.91% | Potency [12] | Potency [13] | Potency [14] | Potency [15] | Potency [16]
active: Potency [2] 6.31 µM | Potency [9] 2 µM
25.7%: max response [11, 18]
8.09%: max response [11, 19]

c1csc(CNc2ncnc3ccc(-c4ccoc4)cc23)c1
15.9%: max response [11, 18]
inactive: activity change, negative = inhibition [3] 1.06% | activity, negative = inhibition [4] -21% | Potency [5] > 46 µM | Potency [6] > 46 µM | outcome [7] | Potency [8] | Potency [10] | activity change, negative = inhibition [11] -0.111% | Potency [15] | Potency [16]
active: Potency [2] 3.16 µM | Potency [9] 7.94 µM | Potency [17] 6.31 µM | Potency [12] 251 nM | Potency [13] 355 nM | Potency [14] 50.1 nM
14.7%: max response [11, 19]

COCCn1c(=O)c(C)nc2cnc(N(C)C)nc21
17.2%: max response [11, 18]
active: Potency [2] 3.98 µM
inactive: activity change, negative = inhibition [1] 3.65% | activity change, negative = inhibition [3] 13.3% | activity, negative = inhibition [4] -5.78% | Potency [5] > 9.22 µM | Potency [6] > 46 µM | outcome [7] | Potency [8] | activity change, negative = inhibition [11] 4.96% | Potency [12] | Potency [13] | Potency [14] | Potency [15] | Potency [16]
22.8%: max response [11, 19]
